From PubChem BioAssay
SENP8 block-1: SENP8 protease inhibition | purified SENP8, Z-RLRGG-aminoluciferin cleavage, luminescence | Q96LD8 | 330,000 compounds, 1.2% hits | inhibition, % at 10 µM; in the data active means inhibition above about 50%
SENP6 inh: SENP6 protease inhibition; 330,000 compounds, 1.8% hits; Recombinant SENP6 catalytic domain, aminoluciferin luminescence; inhibition, % at 10 µM; AID 2599;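 active means inhibition above about 50% at the single tested dose, limit read from the data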;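 further: plate controls were DMSO wells with enzyme for no effect and DMSO wells lacking enzyme for full effect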
HSP90 inh: inhibitors of HSP90 luciferase refolding in rabbit reticulocyte lysate | luciferase refolding luminescence, 3 h | inhibition, % at 5.6 µM | 290,000 compounds, 0.91% hits;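 active means inhibition above the screen-wide mean plus 3 SD, computed separately per campaign, cut at about 16% in these data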;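 further: 0% = DMSO wells and 100% = 60 µM geldanamycin wells; inhibitors lower the luminescence because luciferase stays unfolded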
SENP7 inh: SENP7 protease inhibition; Q9BQF6; recombinant SENP7, Z-RLRGG-aminoluciferin luminescence, 40 min; inhibition, % at 5 µM; 330,000 compounds, 1.5% hits;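 active means inhibition above about 50% at the single test dose, limit read from the data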;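 further: plate controls were DMSO with enzyme for no effect and no enzyme buffer wells for full effect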
LGR2 inh: blocks bursicon-induced cAMP signaling via Drosophila LGR2. HEK293 LGR2, CRE-luciferase, bursicon-stimulated, 4 h. inhibition, % at 9.99 µM. 380,000 compounds, 0.35% hits;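 active means drop in luminescence signal, shown as inhibition above about 50% in the replicate tests, limit read from the data, passing the limit was not always enough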;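 further: agonist challenge used bursicon conditioned medium at about half maximal strength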
SENP8 block-2: SENP8 (human) protease inhibition | Q96LD8 | recombinant SENP8, Nedd8 substrate fluorescence | inhibition, % at 20 µM | 360,000 compounds, 0.64% hits | AID 602440; in the data active means inhibition mostly above about 40%, no sharp cut-off; inactive means mostly below about 27%
HSP90 confirm: HSP90 inhibition, confirmation assay; shares compounds with HSP90 inh; AID 1846; inhibition, % at 5.9 µM; 2,300 compounds, 64% hits; rabbit reticulocyte lysate, luciferase refolding luminescence, 3 h; in the data active means inhibition above about 18%;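 further: 0% = vehicle wells and 100% = reference inhibitor wells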
luciferase ctr: firefly luciferase inhibition, HSP90 counter-screen; 2,300 compounds, 48% hits; shares compounds with HSP90 inh; AID 1847; inhibition, % at 5.9 µM; purified native firefly luciferase, luminescence;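 active means inhibition above the mean inhibition of all tested sample wells plus 3 SD, cut at about 10% in these data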;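 further: 0% = DMSO with luciferase and 100% = wells lacking luciferase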
Target sequence (P08659 whole entry, looked up): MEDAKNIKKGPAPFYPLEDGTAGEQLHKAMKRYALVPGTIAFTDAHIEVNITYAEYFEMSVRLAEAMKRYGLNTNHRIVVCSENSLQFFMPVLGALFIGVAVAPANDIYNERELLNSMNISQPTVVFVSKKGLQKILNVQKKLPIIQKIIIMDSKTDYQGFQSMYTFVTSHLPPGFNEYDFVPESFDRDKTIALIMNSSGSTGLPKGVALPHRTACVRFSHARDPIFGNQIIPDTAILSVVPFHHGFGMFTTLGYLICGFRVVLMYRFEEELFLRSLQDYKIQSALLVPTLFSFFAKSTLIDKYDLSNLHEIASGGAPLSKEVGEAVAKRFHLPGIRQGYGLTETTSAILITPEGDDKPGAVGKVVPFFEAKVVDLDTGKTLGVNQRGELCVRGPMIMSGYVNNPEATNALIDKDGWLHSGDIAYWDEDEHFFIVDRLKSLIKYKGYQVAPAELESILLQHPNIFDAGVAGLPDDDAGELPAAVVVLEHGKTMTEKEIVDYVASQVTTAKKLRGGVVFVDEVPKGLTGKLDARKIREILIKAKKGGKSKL
Numbers without * were called inactive; . = not tested or not shown. An excerpt weighted towards active compounds, which were near 2.3% of everything screened.

SMILES | SENP8 block-1 | SENP6 inh | HSP90 inh | SENP7 inh | LGR2 inh | SENP8 block-2 | HSP90 confirm | luciferase ctr
O=[N+]([O-])c1ccc(NC2CCCC2)cc1 | -7 | -2 | 20* | -1 | -23 | 29 | -7 | -12
CCOc1ccc(NC(=O)c2ccc3c(=O)n(-c4ccc(OC)cc4OC)c(=S)[nH]c3c2)cc1 | 3 | -11 | 69* | 3 | 6 | 6 | 8 | -4
COCC(=O)Nc1ccc2c(c1)OC[C@@H](C)N(C(=O)C1CCCC1)C[C@@H](C)[C@@H](OC)CN(C)C2=O | . | . | . | . | -8 | . | . | .
COCCCN=C1NN=C(c2cc(C)n(-c3ccccc3F)c2C)CS1 | -5 | -14 | 18* | 1 | 6 | 16 | 70* | 64*
COc1ccc(C(=O)Nn2c(SCc3cccc([N+](=O)[O-])c3)nc3ccccc3c2=O)cc1 | 0 | 7 | 44* | 2 | 13 | 9 | 50* | 42*
Cc1c(CC(=O)NCCCC(=O)O)c(=O)oc2cc3c(cc12)CCC(C)(C)O3 | -1 | -41 | 24* | 3 | 1 | -277 | 36* | -5
Cc1cc(NC(=O)c2ccco2)ccc1NC(=O)c1ccco1 | 7 | 26 | -2 | 23 | -13 | 0 | . | .
CCOC(=O)C1CCCN(C(=O)c2ccc3nc(-c4cccc(OC)c4)oc3c2)C1 (stereo not drawn) | 13 | 48 | 21* | 37 | -57 | -4 | 36* | 25*
COCCN(C(=O)CCC(=O)Nc1ccccn1)C(C(=O)NC(C)C)c1ccc(Cl)cc1 (stereo not drawn) | 1 | -12 | 84* | 10 | -4 | 11 | 1 | -4
O=C(CN1C(=O)S/C(=C\C=C\c2ccccc2)C1=O)Nc1ccccc1C(=O)O | -4 | -15 | 5 | -6 | 7 | -37 | . | .
Cc1nc(NCc2ccco2)c2c(C)c(C)sc2n1 | -2 | 11 | 2 | 1 | . | -2 | . | .
CCCCC(=O)Nc1sc2c(c1-c1nc3ccccc3s1)CCN(C(C)=O)C2 | . | . | -2 | . | . | . | . | .
O=C(CSc1ncccc1C(=O)O)c1ccccc1 | -16 | -13 | 1 | -5 | . | 3 | . | .
CO[C@H]1CN(C)C(=O)c2ccc(NC(=O)c3cccc(F)c3)cc2OC[C@@H](C)N(CC2CC2)C[C@H]1C | . | . | . | . | 24 | . | . | .
COc1ccc(-c2[nH]n(-c3ccc([N+](=O)[O-])cc3)c(=O)c2C=NCCN2CCNCC2)cc1 | 3 | 13 | -4 | 0 | . | . | . | .
CCOC(=O)c1nn(-c2ccccc2)c(=O)c2c(NC(C)=O)scc12 | 6 | -14 | 3 | -5 | -34 | -109 | . | .
COc1cccc(Nc2nc(-c3sc(N)nc3C)cs2)c1 | -4 | 11 | 17* | 17 | -33 | 10 | -5 | -29
COC(=O)c1ccc(N=Nc2c(C)[nH]n(-c3ccccc3)c2=O)cc1 | 1 | 3 | 26* | 1 | 15 | 33 | 30* | -4
Cc1ccc(-c2onc3ccc(C(=O)/C=C/N(C)C)cc23)cc1 | 6 | 7 | 61* | -3 | -5 | -21 | -9 | -21
Cc1cc(C(=O)N/N=C2\CCCC(=O)C2)c(C)n1-c1ccccc1 | -9 | 5 | 31* | -4 | -6 | -8 | -5 | -18
COc1ccc(C(=O)CSc2ccccc2C(=O)O)cc1 | 16 | 43 | 32* | 18 | . | 17 | 32* | -7
Cc1ccc2oc(-c3ccc(NC(=O)CC(C)C)cc3)nc2c1 | -3 | -25 | -2 | -1 | -66 | -302 | . | .
C[C@H]1CN([C@@H](C)CO)C(=O)Cc2cc(N(C)C)ccc2O[C@@H]1CN(C)C(=O)Nc1ccc2c(c1)OCO2 | . | . | . | . | -10 | . | . | .
C[C@@H]1CN([C@@H](C)CO)C(=O)c2cc(NC(=O)Cc3ccccc3)ccc2O[C@@H](C)CCCCO[C@@H]1CN(C)C(=O)Nc1ccc2c(c1)OCO2 | . | . | . | . | -3 | . | . | .
CCCNC(=O)Nc1ccc2c(c1)OC[C@@H](C)N(C(=O)CC)C[C@@H](C)[C@H](OC)CN(C)C2=O | . | . | . | . | -28 | . | . | .
CN=c1scc(-c2ccccc2F)n1/N=C/c1ccc(O)c(O)c1O | . | . | 22* | . | 70* | 43* | 92* | 89*
